Screens from PubChem BioAssay.
This is a sample that favours compounds with a hit; in the whole collection about 22% have one here.
F-actin modifier – modifiers of cytoskeleton assembly; 91,000 tested, 0.18% active; HUVEC TNFa F-actin phalloidin imaging, high content; inhibition, % at 2 µM;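 active = inhibition above the batch mean plus 3 SD and confirmed as a hit by visual image inspection, cut at about 30% in these data, passing the limit was not always enough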
E-sel TNF inh – blocks E-selectin expression induced by TNF alpha | HUVEC TNFa-induced E-selectin immunofluorescence, high content | inhibition, % at 2 µM | 120,000 tested, 0.71% active;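 active = inhibition above the batch mean plus 3 SD, and confirmed as a hit on visual image review, cut at about 43% in these data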;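 note: 0% = TNF-stimulated DMSO wells and 100% = unstimulated control wells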
CYP2C9 inhib – blocks human cytochrome P450 2C9. P11712. 96,000 tested, 20% active. CYP2C9 Supersomes, luciferin-H conversion, luminescence. inhibition, % at 5 µM;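 active = blocking of liver enzyme CYP2C9 beyond about 50% at 5 µM, limit read from the data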
Target sequence (P11712 whole entry, looked up): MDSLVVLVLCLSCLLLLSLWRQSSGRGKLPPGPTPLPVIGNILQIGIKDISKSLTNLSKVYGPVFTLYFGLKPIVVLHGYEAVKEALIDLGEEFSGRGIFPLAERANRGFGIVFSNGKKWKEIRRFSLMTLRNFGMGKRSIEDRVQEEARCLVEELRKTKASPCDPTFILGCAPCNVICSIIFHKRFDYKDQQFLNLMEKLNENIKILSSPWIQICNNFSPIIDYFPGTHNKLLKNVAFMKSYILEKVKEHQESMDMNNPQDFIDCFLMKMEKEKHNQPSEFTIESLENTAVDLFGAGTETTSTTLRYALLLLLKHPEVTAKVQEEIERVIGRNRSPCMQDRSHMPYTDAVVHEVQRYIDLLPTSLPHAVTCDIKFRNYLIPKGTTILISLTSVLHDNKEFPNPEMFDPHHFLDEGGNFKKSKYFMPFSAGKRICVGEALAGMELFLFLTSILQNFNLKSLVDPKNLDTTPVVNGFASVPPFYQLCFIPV
CYP2C19 inhib – blocks human cytochrome P450 2C19; 96,000 tested, 21% active; CYP2C19 Supersomes, luciferin-H EGE luminescence, 30 min; inhibition, % at 5 µM; P33261; AID 778;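 active = CYP2C19 inhibition above a set limit at 5 µM in the primary screen, cut at about 50% in these data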;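 note: plate controls were negative control wells for no effect and 2.5 mM tranylcypromine positive control for full effect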
CYP2C19 act – activators of human cytochrome P450 2C19; P33261; recombinant CYP2C19, luciferin-H EGE luminescence; active compounds read high; 0 = fully inhibited enzyme, 1 = untreated enzyme; activation factor at 5 µM; 96,000 tested, under 10 active; AID 1025;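 active = activation factor of at least 2 at 5 µM in the primary screen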;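 note: 0 = wells with 2.5 mM tranylcypromine and 1 = vehicle-only wells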
CYP2C9 activ – CYP2C9 (human) activation; P11712; recombinant CYP2C9, luciferin-H conversion, luminescence; active compounds read high; factor 1 = untreated enzyme, 0 = blocked; activation factor at 5 µM; 96,000 tested, 1.4% active; AID 1024;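 active = activation factor of 2 or more for CYP2C9 at a 5 µM dose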;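 note: 0 = sulfaphenazole-blocked wells and 1 = vehicle-only wells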
Numbers without * were called inactive.

What do the screens show for `Cc1sc2nc3n(c(=O)c2c1C)Cc1ccccc1-3`?
CYP2C9 inhib: 12; CYP2C19 inhib: 6; CYP2C19 act: 0.9; CYP2C9 activ: 0.9

What do the screens show for `COc1ccc(C(=O)NCc2nnc(SCC(=O)Nc3cccc(C(F)(F)F)c3)o2)cc1OC`?
F-actin modifier: 0; E-sel TNF inh: 4; CYP2C9 inhib: -18; CYP2C19 inhib: 54*; CYP2C19 act: 0.5; CYP2C9 activ: 1.2

What do the screens show for `CCCCN(CC)C(=O)Cc1ccccc1OC`?
F-actin modifier: -1; E-sel TNF inh: 3; CYP2C9 inhib: -11; CYP2C19 inhib: 38; CYP2C19 act: 0.6; CYP2C9 activ: 1.1

How did COC(=O)c1ccccc1Sc1c(/C=N/OC(=O)c2ccccc2)c(C(F)(F)F)nn1C do in these assays?
F-actin modifier: -9; E-sel TNF inh: 10; CYP2C9 inhib: 91*; CYP2C19 inhib: 39; CYP2C19 act: 0.6; CYP2C9 activ: 0.1

Results for O=c1[nH]c(CN2CCC(c3nc4ccccc4s3)CC2)nc2sc3c(c12)CCC3 ?
CYP2C9 inhib: 4; CYP2C19 inhib: 0; CYP2C19 act: 1; CYP2C9 activ: 1

What do the screens show for `CCCc1ccc(-c2cc(C(=O)N/N=C/c3ccc([N+](=O)[O-])o3)c3ccccc3n2)cc1`?
F-actin modifier: 18; E-sel TNF inh: -3; CYP2C9 inhib: 96*; CYP2C19 inhib: 51*; CYP2C19 act: 0.5; CYP2C9 activ: 0

How did CC1(C)Cc2ccccc2-c2nnc(SCC(=O)Nc3ccc4c(c3)OCO4)n21 do in these assays?
F-actin modifier: -7; E-sel TNF inh: -26; CYP2C9 inhib: 0; CYP2C19 inhib: 5; CYP2C19 act: 1; CYP2C9 activ: 1

How did CCOC(=O)c1cnn(-c2ccccc2)c1-n1cccc1C(=O)C(=O)Nc1ccc(F)cc1 do in these assays?
F-actin modifier: 11; E-sel TNF inh: -18; CYP2C9 inhib: 75*; CYP2C19 inhib: 39; CYP2C19 act: 0.6; CYP2C9 activ: 0.3

How did Cc1ccc(C(=O)CC2(O)C(=O)N(Cc3ccccc3Cl)c3ccccc32)o1 (stereo not drawn) do in these assays?
F-actin modifier: 3; E-sel TNF inh: 12; CYP2C9 inhib: -44; CYP2C19 inhib: 55*; CYP2C19 act: 0.4; CYP2C9 activ: 1.4

How did COC(=O)CNC(=O)c1ccccc1C do in these assays?
F-actin modifier: -5; E-sel TNF inh: -1; CYP2C9 inhib: -4; CYP2C19 inhib: -4; CYP2C19 act: 1; CYP2C9 activ: 1

How did N/C(=N\N=C\c1ccnc2ccccc12)SC1CC(=O)N(c2ccc(Br)cc2)C1=O (stereo not drawn) do in these assays?
F-actin modifier: 9; E-sel TNF inh: -55; CYP2C9 inhib: 8; CYP2C19 inhib: -13; CYP2C19 act: 1.1; CYP2C9 activ: 0.9

What do the screens show for `Cc1c(Br)cc(C(=O)N2CCN(CCO)CC2)c(C)c1C`?
F-actin modifier: -3; E-sel TNF inh: -22; CYP2C9 inhib: 17; CYP2C19 inhib: 20; CYP2C19 act: 0.8; CYP2C9 activ: 0.8

Results for CC(=O)Nc1ccc(S(=O)(=O)N2CCCCC2c2cccnc2)cc1 (stereo not drawn) ?
F-actin modifier: 2; CYP2C9 inhib: 17; CYP2C19 inhib: 16; CYP2C19 act: 0.8; CYP2C9 activ: 0.8

How did COc1ccc2nc(N3CCC(C)CC3)c(C#N)cc2c1 do in these assays?
F-actin modifier: 11; E-sel TNF inh: -8; CYP2C9 inhib: 12; CYP2C19 inhib: 15; CYP2C19 act: 0.8; CYP2C9 activ: 0.9

How did COC(=O)c1cn(C(=O)c2cccs2)c2ccccc12 do in these assays?
F-actin modifier: -5; E-sel TNF inh: 22; CYP2C9 inhib: 59*; CYP2C19 inhib: 41; CYP2C19 act: 0.6; CYP2C9 activ: 0.4

Results for O=C(NCc1nc(-c2ccccc2)no1)c1ccc2c(c1)OCO2 ?
F-actin modifier: 6; E-sel TNF inh: 100*; CYP2C9 inhib: 23; CYP2C19 inhib: 22; CYP2C19 act: 0.8; CYP2C9 activ: 0.8

What do the screens show for `CC1CCN(C(=O)c2cccc(S(=O)(=O)N3CCCCC3)c2)CC1`?
E-sel TNF inh: -31; CYP2C9 inhib: 16; CYP2C19 inhib: 23; CYP2C19 act: 0.8; CYP2C9 activ: 0.8

How did c1ccc(-c2ccc(OCCCn3cncn3)cc2)cc1 do in these assays?
F-actin modifier: -4; E-sel TNF inh: -31; CYP2C9 inhib: 71*; CYP2C19 inhib: 70*; CYP2C19 act: 0.3; CYP2C9 activ: 0.3

How did O=C(NCCNS(=O)(=O)c1ccc(Cl)cc1)c1cc(OCC(F)(F)F)ccc1OCC(F)(F)F do in these assays?
F-actin modifier: 21; E-sel TNF inh: 8; CYP2C9 inhib: -6; CYP2C19 inhib: 42; CYP2C19 act: 0.6; CYP2C9 activ: 1.1

How did O=C(NCC(=O)N(Cc1ccco1)C(C(=O)NC1CCCC1)c1ccncc1)c1cccs1 (stereo not drawn) do in these assays?
F-actin modifier: -16; E-sel TNF inh: -13

How did O=C(C(=O)N1CCN(C(=O)c2ccco2)CC1)c1c[nH]c2ccccc12 do in these assays?
E-sel TNF inh: -33

What do the screens show for `COc1ccccc1N1CCN(C(=O)c2oc3ccccc3c2C)CC1`?
CYP2C9 inhib: -10; CYP2C19 inhib: 13; CYP2C19 act: 0.9; CYP2C9 activ: 1.1

What do the screens show for `O=C(C1CC1)N1CCc2cc(Br)cc(S(=O)(=O)NCCCN3CCCC3)c21`?
E-sel TNF inh: 66*; CYP2C9 inhib: -11; CYP2C19 inhib: -4; CYP2C19 act: 1; CYP2C9 activ: 1.1

What do the screens show for `Cc1ccc(SCCNS(C)(=O)=O)cc1`?
F-actin modifier: 0; E-sel TNF inh: -35; CYP2C9 inhib: 21; CYP2C19 inhib: 19; CYP2C19 act: 0.8; CYP2C9 activ: 0.8

Results for Cc1c(C(=O)N2CCC(C)CC2)sc2ncnc(N3CCN(c4ccccc4)CC3)c12 ?
F-actin modifier: 43; E-sel TNF inh: 19; CYP2C9 inhib: 95*; CYP2C19 inhib: 66*; CYP2C19 act: 0.3; CYP2C9 activ: 0.1

Results for CCCCOC(=O)c1ccc(NS(=O)(=O)c2cc(-c3nnnn3CC)ccc2OC)cc1 ?
F-actin modifier: 34; E-sel TNF inh: -40; CYP2C9 inhib: 71*; CYP2C19 inhib: 12; CYP2C19 act: 0.9; CYP2C9 activ: 0.3

What do the screens show for `Cc1ccc(S(=O)(=O)N2CCN(C(=O)N(c3ccccc3)c3ccccc3)CC2)cc1`?
F-actin modifier: -1; E-sel TNF inh: 1; CYP2C9 inhib: 52*; CYP2C19 inhib: 51*; CYP2C19 act: 0.5; CYP2C9 activ: 0.5

How did O=c1c2ccccc2c(C=NCCc2ccccc2)c(O)n1Cc1ccccc1 do in these assays?
F-actin modifier: 5; E-sel TNF inh: 11; CYP2C9 inhib: 77*; CYP2C19 inhib: 48; CYP2C19 act: 0.5; CYP2C9 activ: 0.2

What do the screens show for `COCCCn1c(SCC(=O)Nc2cccc(C)n2)nnc1-c1ccco1`?
F-actin modifier: -9; E-sel TNF inh: -9; CYP2C9 inhib: 25; CYP2C19 inhib: 49; CYP2C19 act: 0.5; CYP2C9 activ: 0.7
